Results taken from ChEMBL document CHEMBL1961873, “Compounds: GSK PKIS; Assays: Nanosyn kinase panel” (2012).

How the values were obtained:
[1] = biological target: Mitogen-activated protein kinase 3 (Homo sapiens) (UniProt P27361); conditions: at 1 µM;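 also: values are mean percent inhibition of MAPK3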
[2] = biological target: SRSF protein kinase 3 (Homo sapiens) (UniProt Q9UPE1); conditions: at 0.1 µM
[3] = biological target: SRSF protein kinase 3 (Homo sapiens) (UniProt Q9UPE1); conditions: at 1 µM
[4] = biological target: Mitogen-activated protein kinase 14 (Homo sapiens) (UniProt Q16539); conditions: at 0.1 µM
Mitogen-activated protein kinase 14 (Homo sapiens), sequence (Q16539 whole entry): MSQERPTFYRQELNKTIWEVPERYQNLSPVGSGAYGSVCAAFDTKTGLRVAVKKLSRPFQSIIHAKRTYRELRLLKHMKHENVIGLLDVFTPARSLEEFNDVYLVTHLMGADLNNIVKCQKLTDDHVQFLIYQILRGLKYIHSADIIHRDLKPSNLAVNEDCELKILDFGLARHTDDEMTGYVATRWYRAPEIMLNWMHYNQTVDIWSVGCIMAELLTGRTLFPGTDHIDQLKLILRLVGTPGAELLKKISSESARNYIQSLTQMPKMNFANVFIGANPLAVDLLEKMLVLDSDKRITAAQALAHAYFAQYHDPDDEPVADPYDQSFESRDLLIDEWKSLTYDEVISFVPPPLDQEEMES

[5] = biological target: Mitogen-activated protein kinase 14 (Homo sapiens) (UniProt Q16539); conditions: at 1 µM
[6] = biological target: Mitogen-activated protein kinase 11 (Homo sapiens) (UniProt Q15759); conditions: at 0.1 µM
Mitogen-activated protein kinase 11 (Homo sapiens), sequence (Q15759 whole entry): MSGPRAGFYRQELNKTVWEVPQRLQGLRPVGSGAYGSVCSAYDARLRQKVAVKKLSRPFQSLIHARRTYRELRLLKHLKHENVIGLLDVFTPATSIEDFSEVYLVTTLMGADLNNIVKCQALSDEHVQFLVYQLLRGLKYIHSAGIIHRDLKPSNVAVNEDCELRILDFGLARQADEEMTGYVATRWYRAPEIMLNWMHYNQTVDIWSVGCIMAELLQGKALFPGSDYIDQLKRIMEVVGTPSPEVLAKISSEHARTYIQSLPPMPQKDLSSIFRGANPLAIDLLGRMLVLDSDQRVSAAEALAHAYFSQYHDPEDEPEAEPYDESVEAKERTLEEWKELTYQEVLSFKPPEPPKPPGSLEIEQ

[7] = biological target: Mitogen-activated protein kinase 11 (Homo sapiens) (UniProt Q15759); conditions: at 1 µM
[8] = biological target: T1, Mitogen-activated protein kinase 13 (Homo sapiens) (UniProt O15264); conditions: at 0.1 µM
T1 sequence (whole entry): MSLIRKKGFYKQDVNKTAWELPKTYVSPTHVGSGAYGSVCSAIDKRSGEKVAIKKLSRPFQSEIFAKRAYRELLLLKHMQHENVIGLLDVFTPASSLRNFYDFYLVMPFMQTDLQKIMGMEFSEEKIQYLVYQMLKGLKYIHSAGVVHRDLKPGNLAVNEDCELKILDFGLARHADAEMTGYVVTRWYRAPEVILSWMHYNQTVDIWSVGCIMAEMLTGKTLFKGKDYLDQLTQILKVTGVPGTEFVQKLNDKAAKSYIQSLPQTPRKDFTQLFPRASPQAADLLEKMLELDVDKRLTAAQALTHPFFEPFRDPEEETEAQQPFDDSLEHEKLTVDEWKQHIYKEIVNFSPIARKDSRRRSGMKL

[9] = biological target: T1, Mitogen-activated protein kinase 13 (Homo sapiens); conditions: at 1 µM
[10] = biological target: T2, Mitogen-activated protein kinase 12 (Homo sapiens) (UniProt P53778); conditions: at 0.1 µM
T2 sequence (whole entry): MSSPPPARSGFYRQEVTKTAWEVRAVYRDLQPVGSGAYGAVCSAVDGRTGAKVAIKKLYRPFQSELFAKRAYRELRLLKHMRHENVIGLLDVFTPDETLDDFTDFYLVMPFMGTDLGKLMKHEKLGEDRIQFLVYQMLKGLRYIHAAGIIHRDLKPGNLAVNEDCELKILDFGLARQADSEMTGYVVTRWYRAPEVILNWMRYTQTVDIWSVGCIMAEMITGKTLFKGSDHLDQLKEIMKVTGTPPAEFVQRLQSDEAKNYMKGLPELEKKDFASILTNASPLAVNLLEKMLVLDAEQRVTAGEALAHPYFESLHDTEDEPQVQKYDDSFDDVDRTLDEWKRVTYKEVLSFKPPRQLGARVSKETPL

[11] = biological target: T2, Mitogen-activated protein kinase 12 (Homo sapiens); conditions: at 1 µM
[12] = biological target: SRSF protein kinase 1 (Homo sapiens) (UniProt Q96SB4); conditions: at 0.1 µM
SRSF protein kinase 1 (Homo sapiens), sequence (Q96SB4 whole entry, canonical isoform): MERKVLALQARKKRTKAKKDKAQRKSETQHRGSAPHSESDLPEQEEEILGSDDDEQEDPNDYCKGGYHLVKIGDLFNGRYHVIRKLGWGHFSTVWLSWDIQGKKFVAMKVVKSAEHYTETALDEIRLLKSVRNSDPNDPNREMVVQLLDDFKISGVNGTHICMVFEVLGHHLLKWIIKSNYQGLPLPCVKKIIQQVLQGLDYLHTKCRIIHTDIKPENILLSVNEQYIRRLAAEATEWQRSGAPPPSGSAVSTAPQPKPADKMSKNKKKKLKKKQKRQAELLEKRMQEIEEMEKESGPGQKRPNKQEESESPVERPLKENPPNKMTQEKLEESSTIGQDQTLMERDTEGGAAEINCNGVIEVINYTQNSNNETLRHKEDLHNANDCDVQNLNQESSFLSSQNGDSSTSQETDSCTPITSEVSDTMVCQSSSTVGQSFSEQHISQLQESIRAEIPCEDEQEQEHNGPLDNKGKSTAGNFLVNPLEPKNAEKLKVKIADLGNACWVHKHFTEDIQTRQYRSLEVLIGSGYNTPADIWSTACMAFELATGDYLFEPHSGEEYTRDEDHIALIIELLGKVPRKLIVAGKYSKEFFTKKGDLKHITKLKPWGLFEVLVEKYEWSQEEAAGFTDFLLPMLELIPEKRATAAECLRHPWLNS

[13] = biological target: SRSF protein kinase 1 (Homo sapiens) (UniProt Q96SB4); conditions: at 1 µM
[14] = biological target: Phosphatidylinositol 4,5-bisphosphate 3-kinase catalytic subunit alpha isoform (Homo sapiens) (UniProt P42336); conditions: at 0.1 µM
Phosphatidylinositol 4,5-bisphosphate 3-kinase catalytic subunit alpha isoform (Homo sapiens), sequence (P42336 whole entry, canonical isoform): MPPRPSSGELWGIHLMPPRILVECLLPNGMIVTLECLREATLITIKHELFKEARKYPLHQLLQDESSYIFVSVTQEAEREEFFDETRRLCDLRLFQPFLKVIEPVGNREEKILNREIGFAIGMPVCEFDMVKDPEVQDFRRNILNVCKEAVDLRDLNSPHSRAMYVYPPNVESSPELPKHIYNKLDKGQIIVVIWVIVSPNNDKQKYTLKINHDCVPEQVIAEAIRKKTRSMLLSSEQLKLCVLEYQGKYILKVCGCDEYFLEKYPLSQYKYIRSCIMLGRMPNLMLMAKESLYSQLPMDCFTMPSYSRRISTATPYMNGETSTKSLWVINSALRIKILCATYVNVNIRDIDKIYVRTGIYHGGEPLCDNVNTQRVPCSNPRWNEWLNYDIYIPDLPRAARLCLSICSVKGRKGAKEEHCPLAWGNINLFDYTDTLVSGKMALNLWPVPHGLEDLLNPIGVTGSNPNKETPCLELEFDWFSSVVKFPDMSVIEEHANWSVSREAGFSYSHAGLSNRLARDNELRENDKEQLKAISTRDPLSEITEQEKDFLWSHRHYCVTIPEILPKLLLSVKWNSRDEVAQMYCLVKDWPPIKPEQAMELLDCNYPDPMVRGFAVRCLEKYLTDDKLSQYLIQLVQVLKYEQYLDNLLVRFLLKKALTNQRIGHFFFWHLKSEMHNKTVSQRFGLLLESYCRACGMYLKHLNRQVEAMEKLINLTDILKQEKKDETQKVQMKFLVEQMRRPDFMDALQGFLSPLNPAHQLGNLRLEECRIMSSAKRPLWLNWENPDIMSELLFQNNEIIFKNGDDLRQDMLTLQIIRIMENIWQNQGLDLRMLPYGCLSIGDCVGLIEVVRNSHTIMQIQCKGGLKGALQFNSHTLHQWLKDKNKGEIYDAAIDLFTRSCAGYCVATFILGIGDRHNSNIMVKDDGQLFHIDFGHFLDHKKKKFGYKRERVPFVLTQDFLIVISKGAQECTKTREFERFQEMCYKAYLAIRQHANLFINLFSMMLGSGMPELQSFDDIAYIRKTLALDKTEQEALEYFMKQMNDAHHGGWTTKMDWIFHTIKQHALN

[15] = biological target: Phosphatidylinositol 4,5-bisphosphate 3-kinase catalytic subunit alpha isoform (Homo sapiens) (UniProt P42336); conditions: at 1 µM
[16] = biological target: T3, Phosphatidylinositol 4,5-bisphosphate 3-kinase catalytic subunit delta isoform (Homo sapiens) (UniProt O00329); conditions: at 0.1 µM
T3 sequence (whole entry): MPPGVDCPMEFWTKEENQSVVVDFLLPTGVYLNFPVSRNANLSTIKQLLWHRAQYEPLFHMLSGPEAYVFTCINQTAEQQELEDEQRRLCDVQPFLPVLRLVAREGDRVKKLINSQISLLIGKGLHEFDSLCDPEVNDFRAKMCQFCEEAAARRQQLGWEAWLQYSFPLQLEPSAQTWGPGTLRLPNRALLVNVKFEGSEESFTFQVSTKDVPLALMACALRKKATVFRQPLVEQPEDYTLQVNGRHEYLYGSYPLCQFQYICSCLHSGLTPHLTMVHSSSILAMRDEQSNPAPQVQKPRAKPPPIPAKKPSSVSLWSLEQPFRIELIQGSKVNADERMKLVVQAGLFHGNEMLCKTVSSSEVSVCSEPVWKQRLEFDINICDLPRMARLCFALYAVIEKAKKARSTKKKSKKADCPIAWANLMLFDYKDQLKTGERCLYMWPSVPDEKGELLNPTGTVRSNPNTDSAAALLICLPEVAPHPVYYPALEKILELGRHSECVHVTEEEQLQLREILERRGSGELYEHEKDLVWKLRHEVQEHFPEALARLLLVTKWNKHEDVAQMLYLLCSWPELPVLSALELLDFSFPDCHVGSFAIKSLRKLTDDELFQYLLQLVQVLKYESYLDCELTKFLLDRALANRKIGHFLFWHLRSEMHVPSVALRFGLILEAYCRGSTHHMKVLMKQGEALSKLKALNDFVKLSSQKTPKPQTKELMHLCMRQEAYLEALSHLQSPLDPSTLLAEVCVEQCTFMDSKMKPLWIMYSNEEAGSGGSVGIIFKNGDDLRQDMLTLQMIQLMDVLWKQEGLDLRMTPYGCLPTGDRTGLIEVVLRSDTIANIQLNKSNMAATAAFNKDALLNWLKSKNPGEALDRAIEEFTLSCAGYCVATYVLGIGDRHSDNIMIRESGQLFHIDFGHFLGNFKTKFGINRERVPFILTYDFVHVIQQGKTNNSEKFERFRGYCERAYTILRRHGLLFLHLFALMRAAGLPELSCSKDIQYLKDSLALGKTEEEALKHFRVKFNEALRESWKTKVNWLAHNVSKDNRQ

[17] = biological target: T3, Phosphatidylinositol 4,5-bisphosphate 3-kinase catalytic subunit delta isoform (Homo sapiens); conditions: at 1 µM
[18] = biological target: Phosphatidylinositol 4-kinase beta (Homo sapiens) (UniProt Q9UBF8); conditions: at 0.1 µM
Phosphatidylinositol 4-kinase beta (Homo sapiens), sequence (Q9UBF8 2-816 limits assumed): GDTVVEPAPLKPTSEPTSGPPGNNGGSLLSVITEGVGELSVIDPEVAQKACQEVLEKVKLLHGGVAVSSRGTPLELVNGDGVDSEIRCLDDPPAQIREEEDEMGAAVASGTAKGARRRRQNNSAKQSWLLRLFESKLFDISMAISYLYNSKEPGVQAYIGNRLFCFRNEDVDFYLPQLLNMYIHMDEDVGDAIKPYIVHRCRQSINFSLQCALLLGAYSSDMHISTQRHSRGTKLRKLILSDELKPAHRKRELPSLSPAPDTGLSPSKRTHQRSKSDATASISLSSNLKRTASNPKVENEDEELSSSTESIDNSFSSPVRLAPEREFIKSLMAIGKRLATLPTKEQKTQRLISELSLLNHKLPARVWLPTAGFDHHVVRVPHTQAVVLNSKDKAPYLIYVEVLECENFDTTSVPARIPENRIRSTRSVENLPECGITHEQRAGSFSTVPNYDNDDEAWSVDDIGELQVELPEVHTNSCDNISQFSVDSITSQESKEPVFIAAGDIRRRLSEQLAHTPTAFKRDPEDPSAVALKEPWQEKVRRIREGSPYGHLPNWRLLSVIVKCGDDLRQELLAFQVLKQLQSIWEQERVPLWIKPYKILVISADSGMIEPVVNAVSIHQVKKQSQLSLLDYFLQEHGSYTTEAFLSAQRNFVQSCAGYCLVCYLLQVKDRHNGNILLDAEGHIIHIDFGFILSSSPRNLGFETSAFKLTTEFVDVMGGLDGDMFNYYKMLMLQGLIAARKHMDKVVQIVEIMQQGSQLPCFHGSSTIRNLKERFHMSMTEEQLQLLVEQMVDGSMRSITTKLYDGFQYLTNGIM

[19] = biological target: Phosphatidylinositol 4-kinase beta (Homo sapiens) (UniProt Q9UBF8); conditions: at 1 µM
[20] = biological target: Sphingosine kinase 1 (Homo sapiens) (UniProt Q9NYA1); conditions: at 0.1 µM;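 also: mean percent inhibition of SPHK1 activity, measured within the GSK PKIS screening panel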
Sphingosine kinase 1 (Homo sapiens), sequence (Q9NYA1 whole entry): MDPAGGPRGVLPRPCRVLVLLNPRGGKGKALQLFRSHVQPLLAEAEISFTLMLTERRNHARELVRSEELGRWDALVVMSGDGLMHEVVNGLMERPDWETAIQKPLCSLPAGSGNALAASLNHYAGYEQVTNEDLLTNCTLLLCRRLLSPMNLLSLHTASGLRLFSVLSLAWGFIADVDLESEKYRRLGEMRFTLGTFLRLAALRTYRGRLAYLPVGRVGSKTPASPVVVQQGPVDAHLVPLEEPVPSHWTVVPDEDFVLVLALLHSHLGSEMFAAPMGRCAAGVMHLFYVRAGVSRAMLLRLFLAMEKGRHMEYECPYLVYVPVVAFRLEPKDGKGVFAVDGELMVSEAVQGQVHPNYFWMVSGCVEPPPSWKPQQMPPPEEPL

SRSF protein kinase 3 (Homo sapiens), sequence (Q9UPE1 whole entry): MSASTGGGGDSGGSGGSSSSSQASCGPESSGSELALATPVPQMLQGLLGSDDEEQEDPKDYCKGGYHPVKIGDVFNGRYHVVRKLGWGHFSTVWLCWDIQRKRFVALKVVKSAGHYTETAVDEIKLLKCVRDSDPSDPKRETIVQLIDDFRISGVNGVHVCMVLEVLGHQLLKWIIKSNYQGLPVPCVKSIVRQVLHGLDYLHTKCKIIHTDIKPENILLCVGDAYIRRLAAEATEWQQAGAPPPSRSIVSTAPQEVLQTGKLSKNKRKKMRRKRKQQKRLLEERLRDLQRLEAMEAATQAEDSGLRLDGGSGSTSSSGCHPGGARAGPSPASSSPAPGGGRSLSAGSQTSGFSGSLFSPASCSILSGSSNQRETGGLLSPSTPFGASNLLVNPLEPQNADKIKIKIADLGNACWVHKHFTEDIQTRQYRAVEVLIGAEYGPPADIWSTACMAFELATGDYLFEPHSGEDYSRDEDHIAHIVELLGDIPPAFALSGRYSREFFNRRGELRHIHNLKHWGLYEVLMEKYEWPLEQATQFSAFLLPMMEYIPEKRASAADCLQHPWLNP
Mitogen-activated protein kinase 3 (Homo sapiens), sequence (P27361 whole entry): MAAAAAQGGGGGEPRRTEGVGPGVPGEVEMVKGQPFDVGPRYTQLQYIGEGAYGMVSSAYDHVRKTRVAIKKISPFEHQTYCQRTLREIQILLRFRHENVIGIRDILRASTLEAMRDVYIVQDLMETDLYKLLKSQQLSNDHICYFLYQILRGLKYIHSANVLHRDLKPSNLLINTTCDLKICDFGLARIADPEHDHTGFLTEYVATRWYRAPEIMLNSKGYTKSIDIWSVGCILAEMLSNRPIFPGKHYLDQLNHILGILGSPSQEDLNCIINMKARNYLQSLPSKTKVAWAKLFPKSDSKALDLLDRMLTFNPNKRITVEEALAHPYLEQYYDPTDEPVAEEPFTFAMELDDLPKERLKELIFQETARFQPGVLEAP

Row | Structure (SMILES) | inhibition [1] | inhibition [2] | inhibition [3] | inhibition [4] | inhibition [5] | inhibition [6] | inhibition [7] | inhibition [8] | inhibition [9] | inhibition [10] | inhibition [11] | inhibition [12] | inhibition [13] | inhibition [14] | inhibition [15] | inhibition [16] | inhibition [17] | inhibition [18] | inhibition [19] | inhibition [20]
1 | Cc1cccc2c1NC(=O)/C2=N\Nc1ccc(S(N)(=O)=O)cc1 | 2.55% | 0.51% | 1.03% | 3.09% | 5.54% | 1.05% | 1.3% | 1.89% | 3.48% | -3.68% | 0.72% | -0.92% | -1.02% | 2.47% | 1.9% | 1.83% | 3.28% | -4.22% | -2.85% | 0.78%
2 | [O-][S+]1CCN(Cc2ccc(-c3ccc4ncnc(Nc5ccc(OCc6cccc(F)c6)c(Cl)c5)c4c3)o2)CC1 | 4.13% | -2.3% | -1% | 15.9% | 14.9% | 7.73% | 6.99% | 4.67% | 3% | 3.02% | 4.04% | -1.9% | -2.12% | 5.72% | 6.58% | 2.17% | 6.89% | 0.59% | -7.5% | -0.15%
3 | COc1cc(/C=N/Nc2ncnc3[nH]ncc23)ccc1O | 6.69% | 0.77% | 1.87% | 7.26% | 6.91% | 4.13% | 4.56% | 1.51% | 5.72% | 0.15% | 2.2% | -1.89% | 2.08% | 10.2% | 44.2% | 3.6% | 20.3% | 6.86% | 30.9% | -1.46%
4 | CN1CCC(n2cnc(-c3ccc(F)cc3)c2-c2ccnc(N)n2)CC1 | 3.12% | -0.19% | -0.82% | 49.7% | 83% | 5.11% | 30.6% | 0.27% | 4.13% | 0.59% | 2.49% | -1.72% | -1.48% | 1.81% | 5.12% | 4.38% | 27.1% | 1.13% | 3.14% | -2.21%
5 | Cc1cccc(Nc2ncc(-c3ccccc3)o2)c1 | 3.87% | 3.41% | -1.61% | 5.91% | 6.59% | 3.23% | 6.62% | 1.76% | 2.94% | 2.73% | 4.77% | -2.35% | 0.2% | 0.69% | -0.17% | 0.73% | 1.52% | 1.05% | 2.54% | 1%
6 | COc1cccc(-c2c[nH]c3c(N/N=C/c4ccncc4)ncnc23)c1 | 6.39% | 1.36% | 1.67% | 7.04% | 13.3% | 2.44% | 7.25% | 6.19% | 38.2% | 1.88% | 14.7% | 0.71% | -1.68% | 1.14% | 4.14% | 0.94% | 3.3% | -3.02% | 0.08% | -4.21%
